Compound activity as filed in PubChem BioAssay.
HP1b chromo inh: HTS for Inhibitors of HP1-beta Chromodomain Interactions with Methylated Histone Tails; Chromobox protein homolog 1 (Homo sapiens), P83916; AlphaScreen HP1-beta / biotin-H3K9me3 peptide binding; Potency, µM (top dose mostly 114 µM), for the others: at the highest dose activity change, negative = inhibition, actives largely listed as inhibitors; 0.56% of 390,000 active; note: nearly all actives have a fitted effect of over 70% in size
Target sequence (P83916 whole entry, looked up): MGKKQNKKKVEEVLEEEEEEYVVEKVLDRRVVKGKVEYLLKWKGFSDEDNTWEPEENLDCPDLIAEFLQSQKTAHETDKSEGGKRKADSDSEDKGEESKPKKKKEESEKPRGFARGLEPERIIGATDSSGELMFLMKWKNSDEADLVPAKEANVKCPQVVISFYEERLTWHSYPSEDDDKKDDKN
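AlphaScreen: HP1-beta (50 nM) preformed 30 min with biotin-H3(1-18)K9me3 peptide (50 nM) in PBS pH 7.4, 0.01% Tween-20. Compound added for 30 min at RT, then streptavidin donor/nickel chelate acceptor beads (10 ug/mL) for 30 min.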
G9a block: qHTS Assay for Inhibitors of Histone Lysine Methyltransferase G9a; G9a H3K9 monomethylation, AlphaScreen, 2 h; 8.8% of 350,000 active; AID 504332, 2011; Potency, µM (titrated, usually from 102 µM), for the others: at the top dose activity, negative = inhibition, hits mostly inhibitors; note: % is set by controls: 0 for no effect and ±100 for the full control effect; nearly all actives have a fitted effect of over 75% in size
Target sequence (Q96KQ7 913-1193 limits assumed): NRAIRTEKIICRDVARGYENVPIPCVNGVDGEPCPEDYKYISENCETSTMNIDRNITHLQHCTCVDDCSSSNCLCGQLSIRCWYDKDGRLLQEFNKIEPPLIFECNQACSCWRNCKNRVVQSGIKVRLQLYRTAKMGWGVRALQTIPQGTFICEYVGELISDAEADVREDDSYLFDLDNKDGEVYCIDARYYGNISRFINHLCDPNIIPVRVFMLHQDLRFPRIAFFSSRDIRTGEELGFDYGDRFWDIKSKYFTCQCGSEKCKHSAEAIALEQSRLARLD
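Chemiluminescent proximity detection of H3K9 monomethylation, read after 10 min bead incubation in the dark. Reaction: 20 nM G9a, 500 nM biotin-H3K9 peptide, 20 uM SAM cofactor, 2 h, room temperature, following 15 min enzyme-compound preincubation.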
BAZ2B inh: qHTS Assay for Inhibitors of BAZ2B; Potency, µM (titrated, usually from 114 µM), for inactives: at the top dose activity change, negative = inhibition, usual class: inhibitors; AlphaScreen BAZ2B-H3K14Ac peptide displacement; Bromodomain adjacent to zinc finger domain protein 2B (Homo sapiens), Q9UIF8; 4.4% of 360,000 active; note: % is set by controls: 0 for no effect and ±100 for the full control effect; nearly all actives have a fitted effect of over 60% in size
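Protein-peptide AlphaScreen: BAZ2B 50 nM, b-H3K14Ac 50 nM, 1x PBS pH 7.4 + 0.01% Tween-20. Preincubation 30 min RT; cpd 30 min RT (top 110 uM); beads 20 min RT, light-protected.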
Sfp inh: qHTS Assay for Inhibitors of Bacillus subtilis Sfp phosphopantetheinyl transferase (PPTase); 4'-phosphopantetheinyl transferase ffp (Bacillus subtilis), Q9F4F7; Biochemical Sfp PPTase activity, qHTS; Potency, µM, for the others: largest response in the series, negative = inhibition, actives largely listed as inhibitors; 3.5% of 310,000 active;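 note: the enzyme is Sfp with the accession as filed and its product quenches rhodamine fluorescence; 0% = enzyme reaction without inhibitor and -100% = no enzyme wells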
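Fluorescence-quenching assay with 15 nM Sfp, 5 uM rhodamine-CoA and 12.5 uM BHQ-2-labelled ybbR peptide in pH 7.6 Hepes/MgCl2 buffer. Enzyme was pre-incubated with compound for 15 min at room temperature. Rate was taken from the 30-min fluorescence change (525/598 nm).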
JMJD2A Tudor: qHTS Assay for Inhibitors of JMJD2A-Tudor Domain. Lysine-specific demethylase 4A (Homo sapiens), O75164. Potency, µM (series often up to 114 µM), for the others: at the highest dose activity change, negative = inhibition, usual class: inhibitors. AlphaScreen JMJD2A-Tudor / H3K4me3 peptide binding. 4.4% of 390,000 active; note: % is set by controls: 0 for no effect and ±100 for the full control effect; nearly all actives have a fitted effect of over 50% in size
PLK1 PBD inh: qHTS for Inhibitors of PLK1-PDB (polo-like kinase 1 - polo-box domain): Primary Screen | Serine/threonine-protein kinase PLK1 (Homo sapiens), P53350 | Plk1 PBD binding of FITC phosphopeptide, fluorescence polarization | Potency, µM, inactives show max response, negative = inhibition, hits mostly inhibitors | 2.8% of 360,000 active | AID 720504, 2013; note: series mostly up to about 57 µM; % is set by controls: 0 for no effect and ±100 for the full control effect; nearly all actives have a fitted effect of over 65% in size
* hit, by the source's call; ? = inconclusive; . = not tested or not shown; [ ] = dose if it differs, or a comment. Only some compounds are listed: those with a hit (about 12% of all), similar ones and a draw of the others. Calls come from the whole dose curve; as a rule, active = well fitted curve in the direction sought with a large enough effect; inconclusive = small, poorly fitted or top-dose-only effect, or another doubt; inactive = no such curve, though single readings can be large; an effect the other way counts as inactive or inconclusive. Potency is the fitted concentration of half-maximal effect.

SMILES	HP1b chromo inh	G9a block	BAZ2B inh	Sfp inh	JMJD2A Tudor	PLK1 PBD inh
Cc1ccc(N2CCN(c3ccc(C)cc3)C2c2ccncc2)cc1	?	35µM*	-77%	45µM*	-33%[11.4 µM]	-19%
Cc1cc(NN)nc(Cc2ccccc2)n1	23%	18%	-32%	50µM*	-3%	-1%
Cn1cccc1/C=C1\CCC/C(=C\c2cccn2C)C1=O	22µM*	?	22µM*	-23%	56µM*	22%
CC(=O)N1CCc2c(sc3c2c(=O)n(-c2cccc(Cl)c2)c(=O)n3Cc2ccc(F)cc2Cl)C1	13%	-18%[59 µM]	-22%	.	-27%	.
Cc1cccc(NC(=O)/C(C#N)=C\c2cn(CC(=O)O)c3ccccc23)c1	31%	40µM*	?	10%	-7%	-4%
O=C(c1ccc(Cl)cc1)c1ccccc1C(=O)N1CCOCC1	20%	7%	10%	12%	-12%	-6%
NC(=O)c1nc(-c2ccco2)nc2c1[nH]c(=O)n2-c1ccc(Cl)c(Cl)c1	32%	39%	-15%	0%	-15%	-19%
CS(=O)(=O)Oc1ccc(/C=C2\C(=N)N3N=C(CC(=O)N4CCOCC4)SC3=NC2=O)cc1Cl	32%	0%	-4%	17%	14%	0%
O=C(c1csnn1)N1CCC2(CC1)CN(c1ccccn1)C2	.	-1%[12.7 µM]	.	7%	.	.
CC(C)N1CCc2c(sc(NC(=S)NC(=O)c3ccccc3)c2C#N)C1	-19%[57 µM]	10µM*	?	40µM*	?	?
Cc1ccccc1NC(=O)CSCn1nnc2c(=O)[nH]c(Cc3ccc(F)cc3)nc21	22%	-3%[59 µM]	0%	.	-11%	.
CCCCN(CC)CCCNC(=O)CS(=O)(=O)Cc1nc(-c2ccc(C)cc2)oc1C	24%	0%[59 µM]	-16%	.	-12%	.
CC(=O)Nc1sc(NC(=O)c2ccccc2)nc1-c1cccs1	27%	5%	10%	0%	-9%	-5%
CCOC(=O)c1c(C)[nH]c(C)c1C(=O)COC(=O)Cc1n[nH]c(=O)c2ccccc12	34%	.	.	.	-9%	2%
N#CC1=C(N)N(c2ccccc2)C(c2ccco2)C1(C#N)C#N (stereo unspecified)	-23%	16%[12.7 µM]	?	9%	?	-16%
CCC(=O)N1CCc2nc(-c3ccccc3)sc2C1	24%	-36%	1%	8%	-3%	0%
COc1c(OC2OC(C(=O)O)C(O)C(O)C2O)cc(O)c2c(=O)cc(-c3ccccc3)oc12 (stereo unspecified)	17%	-22%	-3%	40µM*	?	-14%
O=C(Nc1ccc(N2CCOCC2)cc1)Nc1cnsn1	22%	?	-11%	28µM*	-17%	?
CCc1nc(SCC(=O)Nc2ccc(OC)cc2[N+](=O)[O-])n[nH]1	51%	-24%	-26%	6%	-26%	-14%
COc1ccc2c(c1)O[C@@H](c1ccc3c(c1)OCO3)[C@H](OC(=O)N[C@H]1CCCc3ccccc31)C2=O	.	.	.	-9%	.	.
COCCn1c(SCc2nc3sc(C(=O)OC)c(C)c3c(=O)[nH]2)nc2ccccc21	26%	?	-13%	2%	-21%	0%
COc1ccc2cc(-c3[nH]ncc3CN3CCCN(c4ccccc4)CC3)ccc2c1	20µM*	.	32µM*	-2%	35µM*	-1%
COc1cc(/C=N/n2cc(-c3ccccc3)[nH]c2=S)cc(OC)c1O	-25%	0.5µM*	-19%	20µM*	1.3µM*	1%
COc1cc2c(cc1OC)C(c1ccc(-c3cc(Cl)ccc3Cl)o1)=NCC2	5%	?	?	?	?	0%
CC(C)(C)n1cnc2cc(NC(=O)c3ccccc3)ccc21	26%	-4%	-4%	15%	-16%	-1%
SMILES	HP1b chromo inh	G9a block	BAZ2B inh	Sfp inh	JMJD2A Tudor	PLK1 PBD inh
COc1ccc(C2=NN(c3nc(-c4ccccc4)c(CC(=O)O)s3)C(c3ccco3)C2)cc1 (stereo unspecified)	-14%	14µM*	50µM*	14µM*	79µM*	11µM*
COc1ccc(C2=NOC(Cn3nc(C(=O)NCc4cccc(C(F)(F)F)c4)cc3-c3ccccc3)C2)cc1 (stereo unspecified)	24%	-15%[2.33 µM]	5%	.	-24%	-14%
CN(CC(=O)Nc1ccc(N2CCOCC2)cc1)C(=O)CSc1ccc(F)cc1	-6%	13µM*	-8%	.	?	-23%
Cc1cc(N=NC(=O)c2ccccc2)ccc1O	-23%	?	?	50µM*	-35%	?
Cc1ccc(S(=O)(=O)/N=C2\C=C(Nc3cccc(C(=O)O)c3)C(=O)c3ccccc32)c(C)c1	?	2.8µM*	8.9µM*	-19%	28µM*	27µM*
S=c1[nH]nc(C2CCCCC2)n1/N=C/c1cccc(Cl)c1Cl	-14%	8.9µM*	-4%	-3%	-36%	-28%
CN(C)C(=S)Nc1cccc(-c2n[nH]c(=S)o2)c1	0%	22µM*	-22%	-46%	?	-21%
COc1ccc(CN(Cc2ccc(C(=O)O)cc2)C(=S)Nc2ccccc2C)cc1OC	36%	45µM*	-11%	-22%	-16%	-19%
Oc1ccc(/C=N/NC2=NCCCCC2)cc1	32%	40µM*	1%	5%	-12%	-8%
CCCCn1c(C)cc2c(c1=O)[C@H]1O[C@](CCCC)(Cc3c1ccc1ccccc31)O2	.	9%[2.33 µM]	9%[22.9 µM]	20%	.	.
O=C(N/N=C/c1ccc(Cl)cc1Cl)c1ccncc1	25%	.	?	?	-16%	-9%
